The nature of assay [1]: optical density shifts of acrAB sulA E. coli – strain DRC41, OD650, 48 h, E. coli filamentation inducer project, primary screen (AID 1152).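 Also: E. coli MC1000 strain DRC41 lacking acrAB efflux pump and sulA.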 Conditions: higher = more signal, called active from +8 up or from −8 down.
A short description of assay [2]: probe aLefty1 binding on compound microarray – biochemical, small-molecule microarray, 635/667 nm fluorescence, primary screen (AID 1153).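 Also: score merges spot fluorescence with signal-to-noise ratio from the scanned slide images.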 Conditions: higher = more signal.
A short description of assay [3]: plasmodial surface anion channel blockers, osmotic lysis – cell-based, P. falciparum Indochina, OD700, 1 h, primary screen (AID 1154). Conditions: P. falciparum Indochina infected RBC osmotic lysis, higher = more signal, called active from +8 up or from −8 down.
Assay [4] is described as follows: plasmodial surface anion channel blockers, osmotic lysis – cell-based, P. falciparum Indochina, OD700, 2 h, primary screen (AID 1155).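 Also: lysis reports solute entry through the parasite surface anion channel PSAC.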 Conditions: P. falciparum Indochina infected erythrocytes, higher = more signal, called active from +8 up or from −8 down.
Assay [5] is described as follows: changes in parasitized red cell lysis, either direction – P. falciparum Indochina, OD700, 3 h, PSAC antagonist project, primary screen (AID 1156). Conditions: P. falciparum-infected erythrocytes, osmotic lysis, higher = more signal, called active from +8 up or from −8 down.
Assay [6] is described as follows: plasmodial surface anion channel blockers, osmotic lysis – cell-based, P. falciparum Indochina, OD700, 18 h, primary screen (AID 1157). As to conditions: P. falciparum Indochina infected erythrocytes, osmotic lysis OD700, 18 h; higher = more signal, called active from +8 up or from −8 down.
Assay [7] in a line: S6 kinase pathway phospho-S6 level changes – cell-based, A549, cytoblot, luminescence, serum-stimulated, primary screen (AID 1158).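 Also: serum-stimulated A549 lung adenocarcinoma cells; signal is phosphorylated S6 detected by cytoblot immunostaining with HRP secondary.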 As to conditions: 5 h, higher = more signal.
Assay [8] deals with NADPH oxidase 2 (Homo sapiens) (UniProt P04839). The assay is described as follows: compounds shifting NOX2 Amplex Red fluorescence – cell-based, HEK293-NOX2, PMA-stimulated, NOX inhibitor project, primary screen (AID 1159). Also: test concentration not given here. As to conditions: 45 min, higher = more signal, called active from +8 up or from −8 down.
In assay [9] the target is NADPH oxidase 4 (Homo sapiens) (UniProt Q9NPH5). Briefly: compounds shifting NOX4 Amplex Red fluorescence – cell-based, HEK293-NOX4, tetracycline-induced, NOX inhibitor project, primary screen (AID 1160). As to conditions: HEK293-NOX4, Amplex Red H2O2 fluorescence, 45 min; higher = more signal, called active from +8 up or from −8 down.
Assay [10] addresses NADPH oxidase 5 (Homo sapiens) (UniProt Q96PH1). The assay is described as follows: compounds shifting NOX5 Amplex Red fluorescence – cell-based, HEK293-NOX5, NOX inhibitor project, primary screen (AID 1161). As to conditions: HEK293-NOX5, ionomycin, 45 min, higher = more signal.
The nature of assay [11]: compound effects on lung adenocarcinoma cell viability – A549, calcein-AM fluorescence, 48 h, basal, profiling panel (AID 1162). Also: test concentration not given here. Conditions: higher = more signal.
Assay [12] in a line: compound effects on differentiated 3T3-L1 adipocyte viability – cell-based, 3T3-L1 adipocytes, calcein-AM fluorescence, 48 h, basal, profiling panel (AID 1163). Also: test concentration not given here. Conditions: 3T3-L1 adipocytes viability, higher = more signal.
Assay [13] is described as follows: compound effects on hepatocellular carcinoma cell viability – HepG2, calcein-AM fluorescence, 48 h, basal, profiling panel (AID 1164). Also: test concentration not given here. Conditions: higher = more signal.
Assay [14] in a line: compound effects on multiple myeloma cell viability – MM1S, calcein-AM fluorescence, 48 h, basal, profiling panel (AID 1165). Also: test concentration not given here. Conditions: higher = more signal.
Assay [15] in a line: calcein-AM signal in unstimulated myeloma cells – cell-based, calcein-AM fluorescence, 48 h, PK04 Diversity Set, profiling panel (AID 1166).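 Also: cells grown under basal conditions without added stimulus; test concentration not given here.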 As to conditions: RPMI8226 myeloma viability, higher = more signal.
Assay [16] is described as follows: JC-1 mitochondrial signal, unstimulated HepG2 cells – cell-based, JC-1 fluorescence, 24 h, 100 nL compound, profiling panel (AID 1167). Also: test concentration not given here. As to conditions: HepG2 mitochondrial potential, higher = more signal.
Assay [17] in a line: JC-1 mitochondrial signal, unstimulated adipocytes – cell-based, JC-1 fluorescence, 3T3-L1 adipocytes, 24 h, 100 nL compound, profiling panel (AID 1168). Also: test concentration not given here. Conditions: JC-1 mitochondrial fluorescence, higher = more signal, called active from +8 up or from −8 down.
Assay [18] can be described thus: JC-1 mitochondrial signal, unstimulated myeloma cells – cell-based, JC-1 fluorescence, RPMI8226, 24 h, 100 nL compound, profiling panel (AID 1169). Also: test concentration not given here. Conditions: JC-1 mitochondrial potential fluorescence, higher = more signal.
Assay [19] in a line: JC-1 mitochondrial signal, unstimulated MM1S myeloma – cell-based, JC-1 fluorescence, 24 h, 100 nL compound, profiling panel (AID 1170). Also: test concentration not given here. As to conditions: MM1S mitochondrial potential, higher = more signal.
Assay [20] is described as follows: resazurin metabolic signal in A549 cells – cell-based, resazurin fluorescence, 24 h, PK04 Diversity Set, profiling panel (AID 1171). Also: test concentration not given here. Conditions: A549 viability, higher = more signal, called active from +8 up or from −8 down.

Calls of active or inactive are those of the source.

Chain of NADPH oxidase 2 (Homo sapiens) (P04839 whole entry, looked up): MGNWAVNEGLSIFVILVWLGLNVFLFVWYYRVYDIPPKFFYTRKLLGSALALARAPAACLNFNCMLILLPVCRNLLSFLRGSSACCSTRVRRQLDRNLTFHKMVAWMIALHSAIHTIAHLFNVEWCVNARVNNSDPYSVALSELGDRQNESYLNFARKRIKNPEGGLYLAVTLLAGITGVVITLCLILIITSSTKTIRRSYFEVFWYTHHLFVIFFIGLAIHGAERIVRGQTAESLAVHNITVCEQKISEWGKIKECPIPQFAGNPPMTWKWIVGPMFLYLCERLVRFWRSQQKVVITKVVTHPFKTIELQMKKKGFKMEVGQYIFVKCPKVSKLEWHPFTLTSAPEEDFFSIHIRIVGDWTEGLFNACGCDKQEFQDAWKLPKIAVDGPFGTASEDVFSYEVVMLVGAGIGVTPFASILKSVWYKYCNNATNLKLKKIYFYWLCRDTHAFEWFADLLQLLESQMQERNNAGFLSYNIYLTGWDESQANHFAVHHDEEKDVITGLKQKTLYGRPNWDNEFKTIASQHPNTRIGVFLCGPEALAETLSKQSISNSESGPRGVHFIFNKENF
Chain of NADPH oxidase 5 (Homo sapiens) (Q96PH1 whole entry, looked up): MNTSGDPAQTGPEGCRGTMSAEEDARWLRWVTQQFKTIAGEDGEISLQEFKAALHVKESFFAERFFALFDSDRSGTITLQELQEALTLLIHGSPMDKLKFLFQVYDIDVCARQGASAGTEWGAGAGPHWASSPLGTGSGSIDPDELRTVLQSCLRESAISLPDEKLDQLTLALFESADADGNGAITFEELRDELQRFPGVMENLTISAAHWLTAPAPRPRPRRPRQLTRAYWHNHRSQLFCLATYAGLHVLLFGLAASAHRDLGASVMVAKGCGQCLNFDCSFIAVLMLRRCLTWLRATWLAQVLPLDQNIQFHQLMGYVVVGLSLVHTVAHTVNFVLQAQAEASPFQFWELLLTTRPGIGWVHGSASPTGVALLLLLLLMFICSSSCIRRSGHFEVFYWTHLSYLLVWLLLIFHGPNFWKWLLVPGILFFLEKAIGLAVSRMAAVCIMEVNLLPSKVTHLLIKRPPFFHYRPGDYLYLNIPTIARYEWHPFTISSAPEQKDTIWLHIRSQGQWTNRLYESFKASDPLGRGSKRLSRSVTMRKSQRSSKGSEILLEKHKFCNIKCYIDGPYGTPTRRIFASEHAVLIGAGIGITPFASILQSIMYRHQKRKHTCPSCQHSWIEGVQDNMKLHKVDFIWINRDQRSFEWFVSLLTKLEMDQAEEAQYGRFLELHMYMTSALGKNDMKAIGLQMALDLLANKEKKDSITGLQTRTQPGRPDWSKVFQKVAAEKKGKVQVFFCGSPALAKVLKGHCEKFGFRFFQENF
Chain of NADPH oxidase 4 (Homo sapiens) (Q9NPH5 whole entry, looked up): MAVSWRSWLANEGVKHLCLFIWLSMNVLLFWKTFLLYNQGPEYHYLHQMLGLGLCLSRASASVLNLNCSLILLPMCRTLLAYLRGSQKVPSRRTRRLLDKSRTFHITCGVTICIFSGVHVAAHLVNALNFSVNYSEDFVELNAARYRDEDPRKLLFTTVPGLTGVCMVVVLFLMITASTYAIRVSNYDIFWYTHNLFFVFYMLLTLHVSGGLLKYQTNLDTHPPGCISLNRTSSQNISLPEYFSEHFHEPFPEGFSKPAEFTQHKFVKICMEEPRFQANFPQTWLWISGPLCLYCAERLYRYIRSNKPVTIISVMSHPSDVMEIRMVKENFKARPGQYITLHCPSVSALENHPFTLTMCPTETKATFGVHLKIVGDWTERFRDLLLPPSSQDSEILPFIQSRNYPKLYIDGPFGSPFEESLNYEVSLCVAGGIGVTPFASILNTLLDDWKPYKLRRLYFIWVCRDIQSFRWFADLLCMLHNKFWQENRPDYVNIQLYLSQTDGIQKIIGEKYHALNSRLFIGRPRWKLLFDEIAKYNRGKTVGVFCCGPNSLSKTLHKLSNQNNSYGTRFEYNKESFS

In the case of `COC(=O)[C@@]1(CCS(=O)(=O)c2ccccc2)N=C(c2ccc(OCCCO)cc2)O[C@H]1c1ccccc1N=[N+]=[N-]`, the z-score is -0.527 (inactive) in [1]; 26.9 (active) in [3]; 22.3 (active) in assay [4]; 1.09 (inactive) in [5]; 3.42 (inactive) in assay [6]; 0.819 in assay [7]. Besides, the z-score in assay [8] was -1.31 (inactive); in [9] it was 1.02 (inactive); in assay [10], -1.59; in assay [11] it was -1.66; in assay [12] it was 0.81; in [13] it was -0.474. The z-score in [14] is -0.746; in assay [15], 0.206; in [16] it was 0.335; in assay [17], -0.852 (inactive); in assay [18], -0.687; in [19] it was -0.426. Also, the z-score in assay [20] was -2.02 (inactive). Moreover, in assay [2], the composite z-score is -0.0559.

As for `COCCOC(=O)N1C(=O)[C@@]2(c3ccccc31)[C@H](c1ccc(OCCO)cc1)N1[C@H](c3ccccc3)[C@H](c3ccccc3)OC(=O)[C@H]1[C@@H]2C(=O)N1CCN(c2ncccn2)CC1`, the z-score in assay [1] was 0.118 (inactive); in assay [3], 22.1 (active); in assay [4] it was 6.25 (inactive); in assay [5], 1.4 (inactive); in assay [6] it was 1.56 (inactive); in assay [7], 0.0018. The z-score is 1.19 (inactive) in assay [8]; 0.262 (inactive) in assay [9]; 0.618 in assay [10]; -0.158 in [11]; 1.39 in assay [12]; -0.29 in assay [13]. The z-score in assay [14] was -1.12; in [15], -1.12; in [16] it was 1.03; in [17] it was 0.358 (inactive); in assay [18] it was 0.1; in [19] it was -1.1. In assay [20], the z-score was 0.345 (inactive). In addition, the composite z-score in [2] amounted to 0.547.

As to `C=CCC(OC(C)=O)[C@@H]1[C@@H](N(Cc2ccc(-c3cccc(C(F)(F)F)c3)o2)C(=O)c2cccc3ccccc23)c2cc(OCCCO)ccc2N1C(=O)c1ccc2ccccc2n1` (stereo not given in full), the z-score was -0.855 (inactive) in assay [1]; 0.706 (inactive) in [3]; -0.342 (inactive) in [4]; 1.32 (inactive) in assay [5]; 0.139 (inactive) in [6]; 0.2 in assay [7]. The z-score was -3.37 (inactive) in [8]; -1.17 (inactive) in [9]; -0.606 in assay [10]; -0.16 in [11]; 0.953 in assay [12]; -0.0619 in [13]. Moreover, the z-score in [14] is -0.142; in assay [15], -2.18; in assay [16] it was 2.43; in assay [17], -0.637 (inactive); in [18], 0.307; in [19], 0.582. The z-score in assay [20] is -0.871 (inactive). Also, the composite z-score in [2] was found to be 0.007.

Consider `C=CCN1C(=O)[C@]2(O[C@H](CCn3cc([C@H](O)c4ccccc4)nn3)[C@@H]([Si](C)(C)c3ccc(OC)cc3)[C@@H]2C)c2cc(N3C(=O)c4cccc5cccc3c45)ccc21`, for which the z-score was 0.443 (inactive) in assay [1]; 5.26 (inactive) in [3]; 1.59 (inactive) in assay [4]; 1.97 (inactive) in assay [5]; 0.889 (inactive) in assay [6]; 0.435 in assay [7]. Also, the z-score in assay [8] is 1.06 (inactive); in assay [9] it was 1.11 (inactive); in [10], 0.797; in assay [11] it was -0.133; in assay [12], -0.363; in [13], -3.33. Further, the z-score is -1.4 in assay [14]; -4.46 in [15]; 2.24 in assay [16]; 1.19 (inactive) in assay [17]; -1.02 in assay [18]; -1.33 in [19]. Besides, in assay [20], the z-score was -1.7 (inactive). Also, the composite z-score in [2] was -0.101.

As to `CCOC(=O)C[C@H]1[C@H](OC(=O)c2ccc(C(=O)c3ccccc3)cc2)[C@@H](NC(=O)c2ccc3ccccc3c2)c2cc(OCCCO)ccc2N1C(=O)c1ccc2ccccc2n1`, the z-score was 1.86 (inactive) in assay [1]; 6.29 (inactive) in assay [3]; 1.32 (inactive) in assay [4]; -0.0906 (inactive) in assay [5]; 0.728 (inactive) in assay [6]; 0.154 in assay [7]. Moreover, the z-score was 0.412 (inactive) in assay [8]; 0.0963 (inactive) in [9]; 1.66 in assay [10]; 1.54 in [11]; 0.0263 in assay [12]; 0.664 in assay [13]. Moreover, the z-score in assay [14] is 0.393; in assay [15], -0.693; in assay [16], 2.63; in assay [17] it was 0.978 (inactive); in assay [18] it was -0.0974; in [19] it was 1.75. The z-score in assay [20] was 0.298 (inactive). In assay [2], this compound came in with a composite z-score of 0.23.

As to `COC(=O)[C@@]1(Cc2ccc(OC)cc2)[C@H]2c3cc(C(=O)N(C)C)n(Cc4ccsc4Br)c3C[C@H]2CN1C(=O)c1ccccc1`, the z-score was -0.218 (inactive) in [1]; 4.25 (inactive) in [3]; 1.16 (inactive) in [4]; 0.57 (inactive) in [5]; 0.814 (inactive) in [6]; -0.87 in [7]. The z-score in [8] is 0.555 (inactive); in assay [9] it was 0.536 (inactive); in assay [10], 0.316; in assay [11] it was -0.299; in assay [12], 0.157; in assay [13], 0.205. The z-score is -0.859 in assay [14]; -0.51 in assay [15]; 2.25 in assay [16]; 0.171 (inactive) in assay [17]; -0.484 in [18]; -0.468 in [19]. For the same compound, the z-score in [20] is 0.141 (inactive). The composite z-score in [2] was 0.456.

For the compound `O=C1N(Cc2ccccc2)c2ccccc2[C@H]2OC(c3ccc(OCCCO)cc3)=N[C@@]12Cc1ccccc1`, the z-score in assay [1] is -0.456 (inactive); in [3] it was 28.7 (active); in [4], 25.3 (active); in assay [5] it was 3.25 (inactive); in [6] it was 2.26 (inactive); in assay [7], 0.381. In addition, the z-score was -1.32 (inactive) in assay [8]; -0.641 (inactive) in assay [9]; -1.68 in [10]; -1.22 in assay [11]; 1.93 in assay [12]; -1.78 in [13]. Further, the z-score in assay [14] is -2.75; in [15], -4.59; in [16], -0.67; in assay [17] it was 1.56 (inactive); in assay [18], -1.26; in [19] it was -1.66. Besides, in assay [20], the z-score is -2.1 (inactive). Besides, the composite z-score in [2] worked out at 0.31.

Take `COc1ccc([Si](C)(C)[C@@H]2[C@@H](CCO)O[C@]3(C(=O)N(Cc4ccccc4)c4ccc(N5C(=O)c6ccccc6Oc6ccccc65)cc43)[C@H]2C)cc1`: the z-score in assay [1] is 1.02 (inactive); in [3] it was 2.11 (inactive); in assay [4], 1.37 (inactive); in [5], 0.0898 (inactive); in assay [6] it was 0.718 (inactive); in assay [7] it was 0.656. Moreover, the z-score is 0.212 (inactive) in assay [8]; 1.64 (inactive) in [9]; 2.23 in [10]; -1.47 in [11]; -0.0095 in assay [12]; -1.96 in assay [13]. Also, the z-score was -1.77 in assay [14]; -2.66 in assay [15]; -0.871 in assay [16]; -0.735 (inactive) in [17]; -0.848 in assay [18]; -1.36 in [19]. For the same compound, in assay [20], the z-score is -1.07 (inactive). Also, the composite z-score in assay [2] was 0.0962.

For `COCC(=C=CC[C@@H](O)c1ccc(OCCO)cc1)C[C@@H](O)COCc1ccccc1`, the z-score in assay [1] was 1.81 (inactive); in assay [3], 7.41 (inactive); in assay [4] it was 0.416 (inactive); in assay [5], 0.766 (inactive); in assay [6] it was -0.756 (inactive); in assay [7], 2.43. Further, the z-score in assay [8] was -1.16 (inactive); in assay [9], -0.479 (inactive); in assay [10] it was -2.03; in assay [11], 0.517; in [12], 0.657; in assay [13], 0.712. Besides, the z-score was 0.105 in assay [14]; 0.0253 in [15]; -1.77 in [16]; 0.914 (inactive) in assay [17]; -0.725 in [18]; -1.03 in [19]. For the same compound, the z-score in [20] was 0.583 (inactive). In addition, the composite z-score in assay [2] was determined as 0.0299.

Values taken from PubChem BioAssay.
